# “And” between values parts separate entries of the source, which are not always exact repeats. Equal values may be shown once. Out of some 410,000 compounds screened, about 2,400 (0.59%) were called active. The sample holds actives, similar compounds and a random draw of the others, so the mix is not that of the screen. Cut-off read from the data, not from the text of the source: active = max activation above about 30%; inactive = the rest. Where a structure was tested more than once in an assay, its records may differ in their call.
# Target: D(3) dopamine receptor (Homo sapiens) (UniProt P35462)
# Sequence (P35462 whole entry, looked up): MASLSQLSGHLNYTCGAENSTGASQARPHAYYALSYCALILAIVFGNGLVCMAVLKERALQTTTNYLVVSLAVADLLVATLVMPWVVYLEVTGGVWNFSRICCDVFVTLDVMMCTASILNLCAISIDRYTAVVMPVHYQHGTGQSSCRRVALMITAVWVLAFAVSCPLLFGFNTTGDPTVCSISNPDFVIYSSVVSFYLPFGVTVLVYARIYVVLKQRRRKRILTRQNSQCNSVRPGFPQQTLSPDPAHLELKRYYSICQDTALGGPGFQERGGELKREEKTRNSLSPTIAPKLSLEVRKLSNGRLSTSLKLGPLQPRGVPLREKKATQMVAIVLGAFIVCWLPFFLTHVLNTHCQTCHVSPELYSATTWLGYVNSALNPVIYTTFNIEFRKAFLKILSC
# Experiment: qHTS of D3 Dopamine Receptor Agonist: qHTS; note: 0% is about no effect
# Settings: D3R DiscoveRx beta-arrestin cells, luminescence, 90 min; stronger effect = higher value
# Outline: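 Agonist-mode cell screen: cells plated at 1500/well and incubated overnight at 37 °C, then exposed to library compounds for 90 min at 37 °C. Detection reagent was added for 30–60 min at room temperature, and luminescence was read.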
row,SMILES,max activation
1,Cc1ccc(NC(=O)[C@H](Cc2ccccc2)NC(=O)CC[C@H]2O[C@@H](n3ccc(=O)[nH]c3=O)[C@H](O)[C@@H]2O)cc1C,63.9% (active)
2,CCc1ccc(-n2c(SCc3cc(=O)n4cc(Br)ccc4n3)nc3[nH]ncc3c2=O)cc1,18.2% (inactive)
3,Cc1ccc(N(CC(=O)NCc2ccc(Cl)cc2)S(=O)(=O)N(C)C)cc1,1.16% (inactive)
4,Cc1cc(C)cc(C(=O)NCC(=O)OCC(=O)N2CCCCC2)c1,-0.844% (inactive)
5,COc1ccccc1N1CCN(c2ccc(=O)n(CC(=O)NCc3ccc(OC(C)C)cc3)n2)CC1,-15.8% (inactive)
6,Cc1ccc(S(=O)(=O)c2nnn3c2nc(N2CCN(c4ccccc4F)CC2)c2cc(Cl)ccc23)cc1C,4.43% (inactive)
7,Cn1c(=O)c(=O)n(C)c2cc(S(=O)(=O)CCC(=O)N3CCCCC3)ccc21,-3.93% (inactive)
8,CCCCN(CC)CCCNC(=O)c1nn(C)c2c1CSc1ccccc1-2,3.9% (inactive)
9,Cc1cc(OCC(=O)NCC(O)c2ccccc2)c2c(C)c(C)c(=O)oc2c1 (stereo not drawn),2.59% (inactive)
10,COc1ccc(-n2cnnc2SCC(=O)Nc2cccc(S(N)(=O)=O)c2)cc1,0.641% (inactive)
11,CCOc1ccc(S(=O)(=O)N(CC(=O)NCCSCc2ccc(C)cc2)c2ccccc2)cc1,1.63% (inactive)
12,NC(=O)C1CCN(C(=O)COc2ccc3c4c(c(=O)oc3c2)CCC4)CC1,-9.64% (inactive)
13,COc1cc(Nc2nc(-c3ccc(OC)c(OC)c3)nc3ccccc23)cc(OC)c1,-6.69% (inactive)
14,Cc1ccc(C)c(N2CCN(C(=O)CCc3nc(-c4cccc(C(F)(F)F)c4)no3)CC2)c1,11.8% (inactive)
15,CCC1CN(S(=O)(=O)c2cc(-c3cc(C)no3)ccc2C)c2cc(C)ccc2O1 (stereo not drawn),-8.75% (inactive)
16,CCC(=O)N1CCc2cc(S(=O)(=O)NC(C(=O)Nc3ccc(C(C)=O)cc3)C(C)C)ccc21 (stereo not drawn),-16.2% (inactive)
17,Cc1c(C)n(Cc2ccc(Cl)cc2)c2ccc(C(=O)N3CCN(c4ccccc4F)CC3)cc12,-3.88% (inactive)
18,CCc1nc2ccccc2n(CCOCCOCCn2c(=O)c(CC)nc3ccccc32)c1=O,1.74% (inactive)
19,CCCc1ccc(-c2c(C)sc(NC(=O)c3ccnn3C)c2C#N)cc1,57.1% (active)
20,CCOC(=O)c1cnc(SCc2nc(N)nc(Nc3ccc(OC)cc3)n2)nc1N,2.44% (inactive)
21,O=S(O)CNc1ccc(S(=O)(=O)c2ccc(NCS(=O)O)cc2)cc1,-10.5% (inactive)
22,Cc1ccc(-c2nn3c(=O)cc(CN4CCN(C(=O)Nc5cccc(C(F)(F)F)c5)CC4)nc3s2)cc1,5.13% (inactive)

row,SMILES,max activation
1,O=C1NS(=O)(=O)c2ccccc21,0.55% (inactive)
2,CCc1cccc(NC(=O)CN(C)S(=O)(=O)c2ccc3[nH]c4c(c3c2)CCCC4)c1,-8.32% (inactive)
3,Cn1c(=O)[nH]c(=O)c2c1nc(Br)n2CCCCSc1nc2ccccc2o1,40.9% (active)
4,Cc1nc(CN(C)C(=O)CC2C(=O)NCCN2Cc2ccc(F)cc2)cs1 (stereo not drawn),0.365% (inactive)
5,O=C(O)CCC(=O)O,17.7% (inactive)
6,Cc1c(NS(=O)(=O)c2cc(C(=O)NCCc3ccc(F)cc3)cc(Cl)c2Cl)c(=O)n(-c2ccccc2)n1C,0.49% (inactive)
7,Cc1ccc(CN2CCC(CNC(=O)c3cnn(-c4ccccc4Cl)c3C3CCN(C(=O)OC(C)(C)C)CC3)CC2)cc1,-13.6% (inactive)
8,CCCn1c2ccccc2c2cnn(CC(=O)N3CCCC(C(=O)OCC)C3)c(=O)c21 (stereo not drawn),6.55% (inactive)
9,COc1cc(-n2c(C)nc3cc(C(=O)NCc4ccco4)ccc32)cc(OC)c1OC,-12.8% (inactive)
10,CCOc1ccc(NS(=O)(=O)c2ccc(N)cc2)nn1,-7.97% (inactive)
11,CCC(Cc1ccccc1)NS(=O)(=O)c1ccc2c(c1)NC(=O)CS2 (stereo not drawn),34.1% (active)
12,N#Cc1ccccc1Cn1cnc2nc3c(cc2c1=O)CCCC3,-7.33% (inactive)
13,Fc1ccc2[nH]c3c(N4CCN(Cc5ccc6c(c5)OCO6)CC4)ncnc3c2c1,9.79% (inactive)
14,CCCCNc1c(-c2cccc(Sc3ccc(OC)cc3)c2)nc2ccccn12,13.9% (inactive)
15,COc1ccccc1CNCc1ccc(C(=O)O)s1,6.32% (inactive)
16,CCOC(=O)Cn1c(=O)n(-c2ccccc2OC)c2nc(-c3cccc(F)c3)nc(C(N)=O)c21,4.17% (inactive)
17,CCOC(=O)Cc1cccc(-c2cc(CCCCCCc3ccc(O[C@H]4O[C@H](COC(C)=O)[C@@H](OC(C)=O)[C@H](OC(C)=O)[C@@H]4OC(C)=O)c(-c4cccc(CC(=O)OCC)c4)c3)ccc2O[C@H]2O[C@H](COC(C)=O)[C@@H](OC(C)=O)[C@H](OC(C)=O)[C@@H]2OC(C)=O)c1,-9.52% (inactive)
18,C[C@H](NC(=O)c1nc[nH]c1C(=O)NCC(=O)OC(C)(C)C)c1ccccc1,-13.3% (inactive)
19,N#C/C(=C\c1cccc(F)c1)c1nc(-c2cc3c(ccc4ccccc43)oc2=O)cs1,4.13% (inactive)
20,Cc1ccc(NC(=O)c2nc(S(=O)(=O)Cc3cccc(C)c3)ncc2Cl)cc1,-23.7% (inactive)
21,Cc1c(C(=O)OC(C)C)sc(NC(=O)c2cccnc2)c1C#N,-1.22% (inactive)
22,CC(=O)Nc1cccc(NC(=O)CSc2cn(CC(=O)N3CCCC3)c3ccccc23)c1,11.5% (inactive)

row,SMILES,max activation
1,Cc1cc(C)cc(NC(=O)CSc2nc(=O)n(CCN3CCOCC3)c3c2CCC3)c1,0.821% (inactive)
2,CCOC(=O)c1ccc(NC(=O)CCS(=O)(=O)c2ccc(C)cc2)cc1,4.32% (inactive)
3,COC(=O)c1ccccc1NC(=O)c1cnn(-c2ccc(F)cc2)c1-n1cccc1,-7.92% (inactive)
4,CC/C(=N\NC(=O)c1ccccc1Cl)c1ccc(Br)s1,5.71% (inactive)
5,Cc1cc(NS(=O)(=O)c2ccc(NC(=O)c3ccccc3C)cc2)nc(C)n1,0.492% (inactive)
6,CC(C)Oc1ccc(CNC(=O)C2CCN(c3nc4ccccc4n(C)c3=O)CC2)cc1,-5.52% (inactive)
7,CCOc1ccc(NC(=O)CN2CCN(CC(=O)Nc3ccc(OC)cc3)CC2)cc1,10.4% (inactive) and 34.5% (active)
8,O=C(c1ccco1)N1CCN(Cc2cccc(C(F)(F)F)c2)CC1,8.47% (inactive)
9,O=C(CSc1nc(O)c(Cc2ccccc2)c(=O)[nH]1)Nc1nc2c(s1)CCCC2,3.59% (inactive)
10,COc1ccc(C)cc1NC(=O)C(=O)NCCc1sc(-c2cccc(C)c2)nc1C,3.11% (inactive)
11,COc1cc(C#Cc2ccc3cc(CCCO)oc(=O)c3c2)cc(OC)c1,41.1% (active)
12,COC(=O)[C@@H]1CC2=CC(=O)CC[C@]2(C)[C@@]23O[C@@H]2C[C@@]2(C)[C@@H](CC[C@@]24CCC(=O)O4)[C@H]13,3.79% (inactive)
13,COc1ccc(OC)c(-n2nnc(-c3nc(-c4cc(OC)c(OC)c(OC)c4)no3)c2C)c1,31.2% (active)
14,Cc1cc(C)cc(NC(=O)c2cnc3sc(N4CCCC4)nn3c2=O)c1,19.3% (inactive)
15,COC(=O)c1ccc(NC(=O)CCc2c(C)nc3c(c(C)nn3-c3ccc(C)cc3)c2C)cc1,4.91% (inactive)
16,COC(=O)c1c(NC(=O)C(C)Oc2ccc(Cl)c(C)c2)sc(C)c1C (stereo not drawn),-8.23% (inactive)
17,CCn1c(C)c(C)c2cc(C(=O)N3CCN(c4cccc(C)c4C)CC3)ccc21,5.02% (inactive) and 95.9% (active)
18,CO/N=C(/C(=O)N[C@@H]1C(=O)N2C(C(=O)O)=C(Cn3nnc(C)n3)CS[C@H]12)c1csc(N)n1,-4.25% (inactive)
19,COc1ccc(N(Cc2ccc(N(C)C)cc2)C(=O)c2ccc(S(C)(=O)=O)cc2)cc1,-1.61% (inactive)
20,COC(=O)c1sccc1S(=O)(=O)N(CC(=O)Nc1ccc(C)c(F)c1)c1ccc(C)c(C)c1,-2.21% (inactive)
21,Cc1ccc(N2C(=O)C(NC(=O)c3c(F)cccc3F)(C(F)(F)F)C3=C2CC(C)(C)CC3=O)cc1 (stereo not drawn),-17.5% (inactive)
22,CCCn1c(NCc2ccc(N(CC)CC)cc2)nc2ccccc21,-7.25% (inactive)

row,SMILES,max activation
1,CCOC(=O)c1c(NC(=O)/C=C/c2ccc(OC)cc2)sc2c1CCC(C)C2 (stereo not drawn),59.2% (active)
2,Cc1ccc(-c2ncc(Cl)cc2-c2ccc(S(C)(=O)=O)cc2)cn1,3.29% (inactive)
3,Cc1noc(C)c1C(=O)Nc1ccccn1,31.1% (active)
4,CCC(=O)N1N=C(c2ccc(OC)cc2)CC1c1cn(-c2ccccc2)nc1-c1cccs1 (stereo not drawn),-10.2% (inactive)
5,O=C(CSc1nc2c(c(=O)[nH]1)CN(Cc1ccc(F)cc1)CC2)Nc1ccccc1Cl,6.55% (inactive)
6,CC(C)c1ccc(OCC(O)CN2CCN(c3ccccn3)CC2)cc1 (stereo not drawn),42.2% (active)
7,Brc1cccc(-c2nnn3c2nc(NC2CCCCC2)c2ccccc23)c1,-2.96% (inactive)
8,COc1ccc2cc(C3=CC(=O)C[C@H](c4ccc5c(c4)OCO5)C3)ccc2c1,38.7% (active)
9,CC(=O)Nc1ccc(C(=O)CSc2nnc(Cc3ccccc3)o2)cc1,46.1% (active)
10,CC(C)C1C2=C(CC(C)(C)CC2=O)ON1c1ccccc1 (stereo not drawn),-2.83% (inactive)
11,COc1ccc(OC)c(-c2csc(-c3c(N)c(C(=O)c4ccccc4)n4ccccc34)n2)c1,-12% (inactive)
12,Cc1nn(-c2ccc(N3CCCCC3)nn2)c(C)c1CCC(=O)NCc1ccccc1F,13.4% (inactive)
13,CN1CC(O)c2cc(N=NC(N)=O)c(O)cc21 (stereo not drawn),-13% (inactive)
14,Cc1ccc(C)c(N2CCN(C(=O)CCc3c(C)nc4c(c3C)c(=O)n(C)c(=O)n4C)CC2)c1,1.37% (inactive)
15,COc1ccc(/C=C/C(=O)c2cc(Br)ccc(=O)c2O)cc1,-1.59% (inactive)
16,Cc1cc2c(cc3c(SCc4nc(-c5ccccc5)oc4C)nnc(C)n32)o1,-6.34% (inactive)
17,COc1ccc(N2CC(C(=O)NCCN3C(=O)S/C(=C\c4cccnc4)C3=O)CC2=O)c(OC)c1 (stereo not drawn),2.93% (inactive)
18,Cc1ccc(C)c(N2C(=O)N(Cc3c(F)cccc3Cl)c3ccccc3S2(=O)=O)c1,64.6% (active)
19,Cn1c(CCN2CCN(c3ccccn3)CC2)nc2cc(NS(=O)(=O)c3ccc(F)cc3)ccc21,2.61% (inactive)
20,O=C(CN1CCN(c2ccccn2)CC1)Nc1ccc(Br)cc1,45.2% (active)
21,COc1ccccc1N1CCN(c2ncnc3sc(C)c(-c4ccccc4)c23)CC1,50.8% (active)
22,COc1ccc(CCNC(=O)CCCn2c(=O)c3ccccc3n(Cc3ccc(C)cc3)c2=O)cc1OC,-1.49% (inactive)
